Compounds without any hit were thinned out: in the full panel of roughly 83,000, 20% have a hit.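 Note: values are percent growth. 100 is the growth of untreated cells, values between 100 and 0 indicate rising inhibition; between -100 and 0 indicates cell death.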 Values without a mark were called inactive. Activity calls are given as the source filed them.

The subject of the test is SNB-75 CNS. Kind of test: NCI-60 one-dose screen, 48 h (100 = growth as untreated, 0 = no growth, -100 = all killed). To be noted: 10 µM unless noted. Here is the method: Growth inhibition of the SNB-75 human tumor cell line is measured as a screen for anti-cancer activity. Cells are grown in 96 well plates and exposed to the test compound for 48 hours. Compounds are tested at a single concentration, which is 10^-5 M for most compounds. The reported endpoint is percent growth (GI% or GIPRCNT), where numbers from 0 - 100% represent growth inhibition, and numbers from -100% - 0 represent cell death. For example, a value of 40 represents 60% growth inhibition. A value of 0 means no net growth occurred over the course of the experiment. A value of -40 indicates 40% of cells at the beginning of the experiment died by the end of the experiment. A value of -100 means all cells are dead at the end of the experiment.
NCI-60 Human Tumor Cell Lines Screen was performed using the standard one-dose NCI protocol, which is described in more detail at https://dtp.cancer.gov/discovery_development/nci-60/default.htm.
Compounds with GIPRCNT values below 10 were considered active. Activity score was based on GIPRCNT using the following formula: […]
Score is 0 for GIPRCNT values of 100 or above, 50 for GIPRCNT values of 0, and 100 for GIPRCNT values of -100.
As for `Cc1c(Cl)cccc1C(=O)Nc1nc2c(s1)CN(C(=O)c1ccc(C(F)(F)F)cc1)CC2`, the growth was 6.65% (active).
As for `Cc1ccc(-c2nc(-c3cn(C)c4ncccc34)cs2)cc1`, the growth is -40.2% [100 µM] (active).
To `CCN(CC)c1ccc(/C=N/NC(=O)Cc2ccc(Nc3ccnc(C(F)(F)F)c3)cc2)c(O)c1` belongs 5.89% (active).
Under `COCCn1cc(-c2csc(-c3c[nH]c4ccc(Br)cc34)n2)c2cccnc21` stands 39.7%; under `C[n+]1ccc(CCc2c[nH]c3ccccc23)cc1`, 74.6%.
Under `COc1cc(Cl)c(C)cc1NC(=O)c1cc2ccccc2cc1O` stands 21.4%; under `C[C@@H]1O[C@@H](O[C@@H]2C[C@H](c3ccc4c(c3O)C(=O)C3=C(C4=O)[C@@]4(O)C(=O)C[C@](C)(O)C[C@@]4(O)C=C3)O[C@H](C)[C@H]2O)CC[C@@H]1O[C@H]1C[C@@H](O)[C@H](O)[C@@H](C)O1`, 90.7%; under `CCN1C(=O)N(CC)C2C1NN=c1s/c(=C\c3ccc(C(F)(F)F)cc3)c(=O)n12` (stereo not given), 15%.
`O=C1NC(=O)/C(=C/c2c(-c3ccccc3)nc3sc(COc4ccccc4)nn23)S1`: the growth was 108%.
Take `O=C(NC1CC(F)C1)c1cc2cccnc2n1-c1ccc(Cl)c(Cl)c1` (stereo not given): the growth was 89.1%.
Under `COc1ccc(/C=C/C(=O)c2ccc(NC(=O)CSc3nc4c([nH]3)c(=O)n(C)c(=O)n4C)cc2)cc1OC` stands 82.3%; under `CCc1ccc(CCC(=O)Nc2ncc(Cc3ccccc3)s2)o1`, 3.46% (active); under `COC(=O)c1nc(-c2ccccc2)oc1S(=O)(=O)NCC(c1ccc(Cl)cc1)N1CCOCC1` (stereo not given), 94.3%.
Take `Cc1ccc(/C=C/C(=O)c2ccc(-n3cc(CN4CCN(c5cc6c(cc5F)c(=O)c(C(=O)O)cn6C5CC5)CC4)nn3)cc2)cc1`: the growth is 70.8%.
Under `Cc1ccc(C2CC(c3nc(-c4ccc(Cl)cc4)oc3C)=NN2C(=O)c2ccncc2)cc1` (stereo not given) stands 82.1%; under `O=C1/C(=C/c2ccc(O)c(O)c2)COc2ccc(-c3ccccc3)cc21`, 21.1%.
As to `Cc1ccc(S(=O)(=O)c2nc(-c3ccccc3)oc2Sc2nc3ccccc3s2)cc1`, the growth was 70.8%.
In the case of `CCCCCCCC/C=C\CCCCCCCCOc1ccc(CC(=O)NCC[N+]2(C)CCOCC2)cc1`, the growth is 41.2%.
On to `COc1ccc2c(c1)c(-c1nc(-c3c[nH]c4ncccc34)cs1)cn2CCO`, for which the growth is 31.7%.
Consider `CC(=O)Oc1ccc(OC(C)=O)c2ccccc12`, for which the growth was 105%.
Under `Cc1ccc(S(=O)(=O)N2CCC(=O)c3ccccc32)cc1` stands 42.8%; under `CC1(C)[C@@H](O[C@@H]2OC[C@@H](O[C@@H]3O[C@H](CO)[C@@H](O)[C@H](O)[C@H]3O[C@@H]3OC[C@@H](O)[C@H](O)[C@H]3O)[C@H](O)[C@H]2O[C@@H]2O[C@H](CO)[C@@H](O)[C@H](O)[C@H]2O)CC[C@]2(C)[C@H]3CC[C@]45OC[C@@]6(CC[C@](C)(C=O)C[C@H]64)[C@H](O)C[C@@]5(C)[C@]3(C)CC[C@@H]12`, -78.5% (active); under `COc1ccc2c(c1)CCc1[nH]nc(-c3cc(OC)c(OC)c(OC)c3)c1-2`, 36.7%.
In the case of `Cc1cc(Nc2ccc(C(=O)N3CCCC3)cc2)nc(NCCCNc2ccnc3cc(Cl)ccc23)n1`, the growth is 91.2%.
In the case of `OCCNCCNC(Cc1ccc(Cl)cc1)c1ccccc1` (stereo not given), the growth is 72.8%.
Under `O=C(O)c1cn(C2CC2)c2cc(N3CCN(C(=O)Nc4nc(-c5ccc(Br)cc5)cs4)CC3)c(F)cc2c1=O` stands 24%.
In the case of `Cc1ccc(-c2nc(N3CCNCC3)c3oc(-c4ccc(C)cc4)nc3n2)cc1`, the growth is 89%.
Under `CCSc1oc(C)nc1[P+](c1ccccc1)(c1ccccc1)c1ccccc1` stands 35.1%; under `CS(=O)(=O)c1nnc(-c2ccccc2)s1`, 103%; under `C/C(Cc1ccc(Cl)cc1)=C(\c1ccc(OCCCN(C)C)cc1)c1ccc(OC(=O)Cc2ccccc2)cc1`, 92.8%.
As to `O=C(/C=C/c1cccc(Cl)c1Cl)Nc1ncc(Cc2ccccc2Cl)s1`, the growth was 36.4%.
Under `[2H]C([2H])([2H])Oc1ccc(F)cc1/C=C/C(=O)/C=C(O)/C=C/c1cc(F)ccc1OC([2H])([2H])[2H]` stands 94.9%; under `CCN(CC)CCN1C(=O)c2c(c(C)c3c(oc4ccc(O)cc43)c2C)C1=O`, 94.3%.
For `N#Cc1nc(-c2ccccc2)oc1S(=O)(=O)N1CCN(c2ccc(F)cc2)CC1`, the growth was 96.9%.
For `CCOC(=O)/C=C1\S/C(=N\Nc2cc(=O)[nH]c3ccccc23)N(c2ccccc2)C1=O`, the growth is 80.1%.
In the case of `CN1CCN(Cc2ccc(NC(=O)c3cncc(C#Cc4cnc(N)c5ncccc45)c3)cc2C(F)(F)F)CC1`, the growth is -76.8% (active).
For `COc1ccc(N2CCC(=S)NC2=S)cc1`, the growth was 71.6%.
`Cc1ncc(C(=O)Nc2ccc(CN3CCN(C)CC3)c(C(F)(F)F)c2)cc1C#Cc1cnc(N)c2ncccc12`: the growth was 50.9%.
Under `S=c1[nH]c(=S)c2c(-c3ccccc3)c(-c3ccccc3)oc2[nH]1` stands 95.2%; under `CCN1CCN(CCNc2nccc(-c3c(-c4ccc(F)c(OC)c4)nc4sccn34)n2)S1(=O)=O`, 74%.
